The values below come from PubChem BioAssay (NCATS).

Test [1] addresses Tyrosyl-DNA phosphodiesterase 1 (Homo sapiens) (UniProt Q9NUW8). Put plainly: Confirmation Assay for Inhibitors of Tyrosyl-DNA Phosphodiesterase (TDP1) (AID 489007). Note: nearly all actives have a fitted effect of over 40% in size. Conditions: recombinant human TDP1 enzymatic activity, dose-response. An outline of the steps:
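AlphaScreen read-out: streptavidin donor and anti-FITC acceptor beads (10 ug/ml) bind intact substrate, so Tdp1 removal of tyrosine-FITC lowers signal. Enzyme 1 nM, substrate 15 nM, 5 min reaction at room temperature after 15 min compound preincubation.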

The target of test [2] is ATP-dependent 6-phosphofructokinase (Trypanosoma brucei brucei) (UniProt O15648). Put plainly: qHTS Assay to Find Inhibitors of T. brucei phosphofructokinase: hit validation (AID 492961). Conditions: T. brucei PFK, ADP-Glo luminescence; series mostly up to 51.4 µM. The method, boiled down:
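Inhibition of parasite PFK is measured as reduced ADP formation, quantified via luciferase after ATP depletion. Assay used 0.1 mM ATP, 0.5 mM F6P, 1.25 nM enzyme, 45 min incubation.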

Records with an inconclusive call do not appear. Where a call stands in place of a potency, no number is given. Activity calls are given as the source filed them. Calls come from the whole dose curve; as a rule, active = well fitted curve in the direction sought with a large enough effect; inconclusive = small, poorly fitted or top-dose-only effect, or another doubt; inactive = no such curve, though single readings can be large; an effect the other way counts as inactive or inconclusive.
Potency is the fitted concentration of half-maximal effect.

ATP-dependent 6-phosphofructokinase (Trypanosoma brucei brucei), sequence (O15648 whole entry, looked up): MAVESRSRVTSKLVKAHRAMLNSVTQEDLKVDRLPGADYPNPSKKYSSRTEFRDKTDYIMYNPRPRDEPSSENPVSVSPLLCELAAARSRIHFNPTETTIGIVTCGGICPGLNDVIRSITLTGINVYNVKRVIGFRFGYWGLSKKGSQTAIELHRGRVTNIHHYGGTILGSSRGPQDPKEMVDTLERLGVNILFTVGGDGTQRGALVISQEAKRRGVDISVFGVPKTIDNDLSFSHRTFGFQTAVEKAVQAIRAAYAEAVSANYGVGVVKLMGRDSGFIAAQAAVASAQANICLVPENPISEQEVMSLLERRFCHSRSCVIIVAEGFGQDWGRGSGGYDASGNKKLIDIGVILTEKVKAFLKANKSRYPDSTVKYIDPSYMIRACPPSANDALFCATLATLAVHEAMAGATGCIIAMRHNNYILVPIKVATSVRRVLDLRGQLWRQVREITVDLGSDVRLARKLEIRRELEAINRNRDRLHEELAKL
Tyrosyl-DNA phosphodiesterase 1 (Homo sapiens), sequence (Q9NUW8 whole entry, looked up): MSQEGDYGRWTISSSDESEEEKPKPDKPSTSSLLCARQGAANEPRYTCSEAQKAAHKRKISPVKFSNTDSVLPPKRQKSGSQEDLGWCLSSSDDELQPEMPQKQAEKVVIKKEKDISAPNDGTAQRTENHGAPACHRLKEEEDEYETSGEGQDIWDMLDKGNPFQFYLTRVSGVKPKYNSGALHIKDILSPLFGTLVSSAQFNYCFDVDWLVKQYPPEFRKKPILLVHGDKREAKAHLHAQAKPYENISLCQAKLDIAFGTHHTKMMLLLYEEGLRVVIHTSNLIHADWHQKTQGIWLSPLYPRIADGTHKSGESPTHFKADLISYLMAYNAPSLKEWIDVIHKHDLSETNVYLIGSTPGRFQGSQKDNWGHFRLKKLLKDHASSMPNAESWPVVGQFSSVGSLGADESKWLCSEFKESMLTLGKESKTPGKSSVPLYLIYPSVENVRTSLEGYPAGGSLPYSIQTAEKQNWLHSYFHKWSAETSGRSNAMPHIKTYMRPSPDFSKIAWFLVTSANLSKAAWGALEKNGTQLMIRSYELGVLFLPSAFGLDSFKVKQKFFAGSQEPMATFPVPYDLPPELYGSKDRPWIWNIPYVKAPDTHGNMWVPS

Consider `O=c1oc2c(O)c(O)cc3c(=O)oc4c(O)c(O)cc1c4c23`, for which, in test [1], the Potency is 0.004 µM (active).
As to `COc1ccc(C(=O)CC(=O)c2ccc(C(C)(C)C)cc2)cc1`, the Potency in test [1] is 25.1 µM (active).
`CN(C)CCc1c[nH]c2ccc(CS(=O)(=O)N3CCCC3)cc12`: in test [2], the Potency result was “inactive”.
Turning to `CCOC(=O)c1ccc(OC(=O)CCCCCN=C(N)N)cc1`, the Potency result in test [2] is “inactive”.
As for `Cc1oc(=O)oc1CN1CCN(c2cc3c(cc2F)c(=O)c(C(=O)O)c2n3C(C)S2)CC1` (stereo not drawn), the Potency entry in test [2] is “inactive”.
Same read-out and setting: under `CC(C)Cn1cnc2c(N)nc3ccccc3c21` stands “inactive”; under `CN(CCOc1ccc(CC2SC(=O)NC2=O)cc1)c1ccccn1` (stereo not drawn), “inactive”.
Same read-out and setting: under `O=P(O)(O)C(O)(Cc1cccnc1)P(=O)(O)O` stands “inactive”.
Still for that read-out and setting: the entry for `CCn1cc(C(=O)O)c(=O)c2cc(F)c(N3CCNCC3)nc21` is “inactive”; for `Cc1cccc(Nc2ccncc2S(=O)(=O)NC(=O)NC(C)C)c1` it is “inactive”.
Consider `COC(=O)Nc1nc2ccc(Sc3ccccc3)cc2[nH]1`, for which, in test [2], the Potency entry is “inactive”.
On the same count and under the same terms, the entry for `CNNCc1ccc(C(=O)NC(C)C)cc1` is “inactive”; for `Nc1nc(N)nc(-c2cc(Cl)ccc2Cl)n1` it is “inactive”.
The same measure, in the same setting: under `CCN(C)C(=O)Oc1cccc([C@H](C)N(C)C)c1` stands “inactive”; under `CCOCC(O)COc1ccc(NC(=O)CC[S+](C)C)cc1` (stereo not drawn), “inactive”.
The same measure, in the same setting: under `N[C@@H](C(=O)N[C@@H]1C(=O)N2C(C(=O)O)=C(Cl)CS[C@H]12)c1ccccc1` stands “inactive”.
Turning to `CCCN[C@H]1CCc2nc(N)sc2C1`, the Potency entry in test [2] is “inactive”.
Same read-out and setting: under `COc1ncnc(NS(=O)(=O)c2ccc(N)cc2)c1OC` stands “inactive”; under `COc1ccc(-c2ccc3cc(C(=O)O)ccc3c2)cc1C12CC3CC(CC(C3)C1)C2`, 15.8 µM (active); under `COc1cc([C@@H]2c3cc4c(cc3[C@H](O)[C@H]3COC(=O)[C@H]23)OCO4)cc(OC)c1OC`, “inactive”.
In the case of `C#CCN[C@@H]1CCc2ccccc21`, the Potency entry in test [2] is “inactive”.
As for `CNS(=O)(=O)Cc1ccc2[nH]cc(CCN(C)C)c2c1`, the Potency entry in test [2] was “inactive”.
On the same count and under the same terms, the entry for `S=P(N1CC1)(N1CC1)N1CC1` is “inactive”.
In the case of `CCn1cc(C(=O)O)c(=O)c2cc(F)c(N3CCNCC3)cc21`, the Potency entry in test [2] was “inactive”.
In the case of `CCCc1nc(C)c2c(=O)[nH]c(-c3cc(S(=O)(=O)N4CCN(CC)CC4)ccc3OCC)nn12`, in test [2], the Potency result was “inactive”.
Regarding `CC(C)(Sc1cc(C(C)(C)C)c(O)c(C(C)(C)C)c1)Sc1cc(C(C)(C)C)c(O)c(C(C)(C)C)c1`, the Potency entry in test [2] is “inactive”.
Same read-out and setting: under `CC(C)(C#N)c1cc(Cn2cncn2)cc(C(C)(C)C#N)c1` stands “inactive”; under `COC(=O)Nc1nc2ccc(C(=O)c3ccccc3)cc2[nH]1`, “inactive”; under `CC(C)OC(=O)C(C(=O)OC(C)C)=C1SC=CS1`, “inactive”.
Take `O=c1cc(O)c(Cl)c[nH]1`: in test [2], the Potency entry is “inactive”.
The same measure, in the same setting: the entry for `CNCC[C@H](Oc1cccc2ccccc12)c1cccs1` is “inactive”; for `CC[C@H](NC(C)C)[C@H](O)c1ccc(O)c2[nH]c(=O)ccc12` it is “inactive”; for `CN1CCCC(n2nc(Cc3ccc(Cl)cc3)c3ccccc3c2=O)CC1` (stereo not drawn) it is “inactive”.
